KCNQ2 pot = potentiators of rat KCNQ2 potassium channel; Potassium voltage-gated channel subfamily KQT member 2 (Rattus norvegicus), O88943; CHO-K1 KCNQ2, FluxOR thallium flux fluorescence; hits give high values; B-score at 10 µM; 310,000 tested, 0.54% active; AID 2239, 2010;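 active = fluorescence ratio B-score at least 3 SD of library B-scores, with initial fluorescence B-score within 3 of them, cut at about 5.3 in these data; same plate scores as AID 2156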;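 also: B-score of peak minus minimum over baseline fluorescence ratio after K+ and Tl+ stimulus; positive B-score means potentiation of KCNQ2 with more thallium influx and brighter signal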
Target sequence (O88943 whole entry, looked up): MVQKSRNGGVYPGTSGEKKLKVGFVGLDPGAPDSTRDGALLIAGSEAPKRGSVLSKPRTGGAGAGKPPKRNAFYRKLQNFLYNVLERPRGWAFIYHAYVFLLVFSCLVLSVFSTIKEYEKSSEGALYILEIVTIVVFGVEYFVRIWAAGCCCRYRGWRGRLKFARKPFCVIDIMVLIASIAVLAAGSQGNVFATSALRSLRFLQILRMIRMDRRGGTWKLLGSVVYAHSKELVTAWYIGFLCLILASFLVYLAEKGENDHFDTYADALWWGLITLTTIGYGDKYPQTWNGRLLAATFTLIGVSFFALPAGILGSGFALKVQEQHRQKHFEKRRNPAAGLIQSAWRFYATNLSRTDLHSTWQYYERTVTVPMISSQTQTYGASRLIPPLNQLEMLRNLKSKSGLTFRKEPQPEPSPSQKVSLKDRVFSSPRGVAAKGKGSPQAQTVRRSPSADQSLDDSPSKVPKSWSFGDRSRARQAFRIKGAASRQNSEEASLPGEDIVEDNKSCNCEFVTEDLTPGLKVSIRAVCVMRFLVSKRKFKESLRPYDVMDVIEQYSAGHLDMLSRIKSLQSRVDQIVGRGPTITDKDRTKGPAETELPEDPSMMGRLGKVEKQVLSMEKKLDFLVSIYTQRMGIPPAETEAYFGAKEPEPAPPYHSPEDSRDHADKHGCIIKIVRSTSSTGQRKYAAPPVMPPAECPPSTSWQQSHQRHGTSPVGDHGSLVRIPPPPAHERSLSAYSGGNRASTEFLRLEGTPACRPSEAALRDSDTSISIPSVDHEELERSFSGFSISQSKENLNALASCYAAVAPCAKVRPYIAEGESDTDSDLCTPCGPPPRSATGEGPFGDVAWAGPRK
KCNQ2 inh = rat KCNQ2 potassium channel inhibitors, primary screen, cell-based, CHO-K1, FluxOR thallium flux, B-score; B-score at 10 µM; Potassium voltage-gated channel subfamily KQT member 2 (Rattus norvegicus), O88943; 310,000 tested, 1.1% active; AID 2156, 2009; 20 min; hits give low values;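 active = fluorescence ratio B-score at most minus 3 library SDs, with starting brightness B-score within 2 library SDs, cut at about -5.5 in these data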
Each line names hits and unclear results; the compound was inactive in the other large screens. This is a sample that favours compounds with a hit; in the whole collection about 1.6% have one here.

O=C(c1cccc(S(=O)(=O)N2CCN(c3ccc(F)cc3)CC2)c1)N1CCCC(C(F)(F)F)C1 (configuration not stated)	none
Cc1onc(-c2ccccc2Cl)c1C(=O)Nc1ccc(N2CCOCC2)cc1	none (no result: KCNQ2 pot)
O=C(CN1CCN(c2ccccn2)CC1)Nc1ccccc1Br	none (no result: KCNQ2 pot)
CCN1CCCC1CNC(=O)c1cc(S(=O)(=O)CC)c(N)cc1OC (configuration not stated)	none
Cc1noc(C)c1CSc1nnc2cc(C)c3ccccc3n12	none
Cc1ccc(C)c(OCCn2cc(/C=C(\C#N)C(=O)NCc3cccs3)c3ccccc32)c1	none (no result: KCNQ2 pot)
CC1(C)CCc2cc(-c3ccnc(=S)[nH]3)ccc2O1	none (no result: KCNQ2 pot)
COC(=O)C1=CN(c2ccc(OC)cc2)C=C(C(=O)OC)C1c1ccc([N+](=O)[O-])cc1	KCNQ2 inh -5.6
CCOC(=O)N1CCN(C(=O)Nc2sc3nc4n(c(=O)c3c2C)CCC(C)CC4)CC1 (configuration not stated)	none (no result: KCNQ2 pot)
Cc1c([N+](=O)[O-])cc(C(=O)Nc2ccc3ncccc3c2)cc1[N+](=O)[O-]	none (no result: KCNQ2 pot)
O=C1C(Cl)=C(NS(=O)(=O)c2ccc([N+](=O)[O-])cc2)C(=O)c2ccccc21	KCNQ2 inh -6
C=C(C)Cn1c(-c2cccs2)n[nH]c1=S	none (no result: KCNQ2 pot)
O=c1c2ccccc2nc(-c2ccccc2)n1/N=C/c1ccc([N+](=O)[O-])cc1	KCNQ2 inh -7.6
COc1cc(/C=N/NC(=O)CCC(=O)Nc2ccc(C)cc2)ccc1O	none
OC(CCN1CCCCC1)(c1ccccc1)C1CCCCC1 (configuration not stated)	none (no result: KCNQ2 pot)
O=C(/C=C/c1ccc(Cl)cc1)N1CCN(c2c(Cl)cccc2[N+](=O)[O-])CC1	none (no result: KCNQ2 pot)
CCOC(=O)Cc1nnc2c(Nc3ccccc3F)nc3nonc3n12	none (no result: KCNQ2 pot)
O=C(Nc1cccc(F)c1)N1CC=C(c2ccc(Cl)cc2)CC1	KCNQ2 inh -6.6
COc1ccc(/C=C2\CCCC3C2=NN(C(=O)CSc2ncn[nH]2)C3c2ccc(OC)cc2)cc1 (configuration not stated)	none (no result: KCNQ2 pot)
CCOC(=O)CSc1nc2sc(C)c(C)c2c(=O)[nH]1	none
CC(=C\c1ccccc1)/C=C1/SC(=S)N(C(C(=O)O)C(C)C)C1=O (configuration not stated)	none
CCN(Cc1ccccc1)C(=O)c1oc2ccc(C)cc2c1C	KCNQ2 inh -5.82
O=C(NNC(=O)c1cc2ccccc2cc1O)c1cccs1	none
Cc1cccc(N=Cc2cc(Br)cc(Cl)c2O)c1	KCNQ2 pot 9.3
CCC(c1nnnn1Cc1ccc(OC)cc1)N1CCN(c2ccc(OC)cc2)CC1 (configuration not stated)	none (no result: KCNQ2 pot)
CCC1(c2ccc(Cl)cc2)NC(=S)N(c2ccc(C)cc2)N1 (configuration not stated)	KCNQ2 pot 17.2
O=C(O)/C=C/C(=O)Nc1ccc(NC(=O)c2ccccc2)c(Cl)c1	none
COc1ccc(CNCc2cccc(Cl)c2)cc1	none
COc1ccc(-c2cc(C(=O)Nc3ccc(C(N)=O)cc3)c3ccccc3n2)cc1OC	none (no result: KCNQ2 pot)
CCc1nc(SCC(=O)Nc2ccccc2OC)c2c(C)c(C)sc2n1	KCNQ2 inh -5.8
C=C(C)Cn1c(SCC#N)nc2ccccc2c1=O	none
O=C(O)C1(P(=O)(c2ccc(Cl)cc2)c2ccc(Cl)cc2)CC1	none
CCSc1nc(O)cc(=O)[nH]1	none (no result: KCNQ2 pot)
Cc1nc2ccccc2c(=O)n1NC(=O)c1c(O)c2c(n(CC(C)C)c1=O)CCCC2	none (no result: KCNQ2 pot)
CCOC(=O)c1c(C)oc2ccc(O)c(CN(C)C)c12	none
COc1cc(/C=N\NC(=O)CC#N)ccc1OC/C=C/c1ccccc1	none (no result: KCNQ2 pot)
O=C(Nc1cccc(C(F)(F)F)c1)Oc1ccc(Cl)c2cccnc12	KCNQ2 pot 5.7
CC(C)CC(COCc1ccc(F)cc1)N1CCN(C(=O)c2cccc(C(F)(F)F)c2)CCC1=O (configuration not stated)	KCNQ2 inh -6.06
COC(=O)c1c(C(=O)OC)c(-c2cccc(F)c2)n2c1CS(=O)C2 (configuration not stated)	none
CCOc1ccc2nc(SCC(=O)N3CCCc4ccccc43)sc2c1	none (no result: KCNQ2 pot)
CC(=O)Oc1ccc2c3c(c(=O)oc2c1)CCCC3	none
Cc1oc(-c2ccccc2)nc1Cn1cccc1C1=NC(c2ccccc2)CO1 (configuration not stated)	KCNQ2 inh -6
CCN=C(NCC)SC1CC(=O)N(c2cccc(OCC)c2)C1=O (configuration not stated)	KCNQ2 inh -6.2
Cc1ccc(-n2nc3c(c2NC(=O)c2c(-c4ccccc4Cl)noc2C)CSC3)cc1	KCNQ2 inh -7.4
Cc1nnsc1-c1nc2ccccc2[nH]1	none (no result: KCNQ2 pot)
Cc1ccc(C)c2[nH]c(=O)c(CN(Cc3ccco3)C(=O)Nc3ccccc3)cc12	KCNQ2 inh -5.59
Cc1ccc(C(=O)N/C(=C\c2cccs2)c2nc3ccccc3[nH]2)cc1	none (no result: KCNQ2 pot)
Cc1nc2scc(-c3ccccc3)c2c(=O)n1N	none
COc1ccc2nc(SC(C(=O)c3ccccc3)c3ccccc3)nc(C)c2c1 (configuration not stated)	KCNQ2 inh -5.6
COc1cccc(/C=N/NC(=O)CSc2ccccc2C)c1O	KCNQ2 pot 9.4
C=CCn1c(C)csc1=Nc1ccccc1C	none (no result: KCNQ2 pot)
Cc1onc(-c2c(F)cccc2Cl)c1C(=O)OCC(=O)NC(c1ccccc1)c1ccccc1	KCNQ2 inh -5.6
CCc1ccccc1N1CCN(S(=O)(=O)c2cc(OC)ccc2OC)CC1	KCNQ2 inh -7.1
Cc1nc2c(-c3ccc(F)cc3)c(C)nn2c(C)c1CCC(=O)N1CCN(c2ccccc2)CC1	none (no result: KCNQ2 pot)
CCS(=O)(=O)c1nc(S(=O)(=O)c2ccc(C)cc2)c(NCc2ccccn2)s1	none
O=C1CN(c2ccccc2)C(=S)N1C(=O)c1ccc(Br)cc1	KCNQ2 inh -5.8
COc1cccc(NC(=O)c2cc(-c3ccc(OC)cc3OC)nc3ccccc23)c1	KCNQ2 inh -6.4
Cc1ccc(SCc2nc(N)nc(Nc3ccccc3C)n2)cc1C	KCNQ2 pot 6.7
O=C(NCc1ccccc1Cl)c1ccccc1CCc1ccccc1	KCNQ2 inh -5.6
O=C(COC(=O)C1CCN(c2ccc(C(F)(F)F)cn2)CC1)Nc1ccc(Cl)cc1	none
COc1ccc(/C(N)=N/OC(=O)Cc2cccs2)cc1	KCNQ2 inh -7.01
CN(Cc1ccccc1)C(=O)NC1CCCCC1	none (no result: KCNQ2 pot)
O=C(NCCCc1ccccc1)c1cccs1	none (no result: KCNQ2 pot)
CCN(CC)S(=O)(=O)c1cccc(C(=O)N[C@H](C(=O)OCC(N)=O)C(C)C)c1	none
Cc1cc(C(C)(C)C)oc1C(=O)N(CC(=O)NC1CCCC1)Cc1ccccc1	none (no result: KCNQ2 pot)
COc1ccc(CCN2CC(C(=O)OCC(=O)Nc3c(C)nn(-c4ccccc4)c3C)CC2=O)cc1OC (configuration not stated)	none
CCCC(Oc1ccc(Br)cc1)c1nc2c3cc(OC)c(OC)cc3nc(=S)n2[nH]1 (configuration not stated)	none (no result: KCNQ2 pot)
COc1cc(Br)c(C(C)NC(=O)c2ccccc2)cc1OC (configuration not stated)	none
CNC(=S)N/N=C/c1cc(Br)cc(Br)c1O	KCNQ2 pot 7

Screening data deposited in PubChem BioAssay by Johns Hopkins Ion Channel Center.
